# PubChem BioAssay (NCATS)
# Records with an inconclusive call do not appear. Entries that show only a call come without a potency. Activity calls are given as the source filed them. Calls follow the shape of the full dose curve. Square brackets hold non-standard residues; d marks the D form. Peptide text beside a SMILES is read from it. ξ: configuration not given here. d(hArg(Et2)) = CCN=C(NCC)NCCCC[C@@H](N)C(=O)O; hArg(Et2) = CCN=C(NCC)NCCCC[C@H](N)C(=O)O; Phe(4-Cl) = N[C@@H](Cc1ccc(Cl)cc1)C(=O)O; ξ2Nal = NC(Cc1ccc2ccccc2c1)C(=O)O; 3Pal = N[C@@H](Cc1cccnc1)C(=O)O; ξP = O=C(O)C1CCCN1
# Assay: Primary qHTS for inhibitors of SARS-S pseudo-typed particle cell entry (AID 1479145); also: nearly all actives have a fitted effect of over 45% in size
# Settings: SARS-S pseudotyped particle cell entry, luciferase reporter; series mostly up to 57.1 µM
# Potency is read from the fitted curve at half-maximal effect.
row,Structure (SMILES),Potency
1,CCOC(=O)COc1ccc2c(C)c(CCN(CC)CC)c(=O)oc2c1,inactive
2,O=[N+]([O-])c1ccc(/C=C/c2cccc(CO)n2)o1,inactive
3,COCC(=O)Nc1cc(Sc2ccccc2)ccc1N=C(NC(=O)OC)NC(=O)OC,inactive
4,CCC(C)C(NC(=O)C(Cc1ccc(O)cc1)NC(=O)C(NC(=O)C(CCCN=C(N)N)NC(=O)C(N)CC(=O)O)C(C)C)C(=O)NC(Cc1cnc[nH]1)C(=O)N1CCCC1C(=O)NC(Cc1ccccc1)C(=O)O (centres undefined),inactive
5,OC[C@H]1O[C@@H](O)[C@H](O)[C@@H](O)[C@@H]1O,inactive
6,COCC1=C(C(=O)OC(C)OC(=O)OC(C)C)N2C(=O)[C@@H](NC(=O)/C(=N/OC)c3csc(N)n3)[C@H]2SC1 (some centres undefined),inactive
7,CC(Cc1ccc2c(c1)OCO2)NCC(O)c1ccc(O)c(O)c1 (centres undefined),inactive
8,OC[C@H]1O[C@@H](OC[C@H]2O[C@@H](O[C@@H]3[C@@H](O)[C@H](O)O[C@H](CO)[C@H]3O)[C@H](O)[C@@H](O[C@@H]3O[C@H](CO)[C@@H](O)[C@H](O)[C@H]3O)[C@@H]2O)[C@H](O)[C@@H](O)[C@@H]1O,inactive
9,CC(C)(C)c1ccc(CN2CCN(C(c3ccccc3)c3ccc(Cl)cc3)CC2)cc1 (centres undefined),inactive
10,CC1=CC(O)CC(C)(C)C1/C=C/C(C)=C/C=C/C(C)=C/C=C/C=C(C)/C=C/C=C(C)/C=C/C1=C(C)CC(O)CC1(C)C (centres undefined),inactive
11,O=C(N[C@H]1CCS[C@H]2CCC[C@@H](C(=O)O)N2C1=O)[C@@H](S)Cc1ccccc1,inactive
12,CC1(C)S[C@@H]2[C@H](NC(=O)C(C(=O)O)c3ccsc3)C(=O)N2[C@H]1C(=O)O (some centres undefined),inactive
13,NCCNc1ccc(NCCN)c2c1C(=O)c1ccncc1C2=O,11.2 µM (active)
14,CC1(C)S[C@@H]2[C@H](NC(=O)[C@H](N)c3ccccc3)C(=O)N2[C@H]1C(=O)OCOC(=O)[C@@H]1N2C(=O)C[C@H]2S(=O)(=O)C1(C)C,inactive
15,Cc1cc(Nc2ccccc2C(=O)O)ccc1Cl,inactive
16,CO/N=C(\C(=O)N[C@@H]1C(=O)N2C(C(=O)O)=C(CSc3nnnn3C)CS[C@H]12)c1csc(N)n1,inactive
17,ClCC1CO1 (centres undefined) (tested in a mixture with another compound),inactive
18,CNC(C)[C@@H](O)c1ccc(O)cc1 (some centres undefined),inactive
19,CCCCCCCCCCCCCCCCCCCCCC(=O)Nc1ccn([C@@H]2O[C@H](CO)[C@@H](O)[C@@H]2O)c(=O)n1,inactive
20,CC(C)(C)c1ccc2c(S(=O)(=O)O)c(C(C)(C)C)ccc2c1,inactive

row,Structure (SMILES),Potency
1,C[N+](C)(C)C1CCC(CC2CCC([N+](C)(C)C)CC2)CC1 (centres undefined),inactive
2,CCOC(=O)C=C(C)C=CC[C@@H](C)CCCC(C)C,inactive
3,CCNC(=NCCCC[C@H](NC(=O)[C@H](CC(C)C)NC(=O)[C@@H](CCCCN=C(NCC)NCC)NC(=O)[C@@H](Cc1ccc(O)cc1)NC(=O)[C@@H](CO)NC(=O)[C@H](Cc1cccnc1)NC(=O)[C@H](Cc1ccc(Cl)cc1)NC(=O)C(Cc1ccc2ccccc2c1)NC(C)=O)C(=O)N1CCCC1C(=O)N[C@H](C)C(N)=O)NCC (some centres undefined) (Ac-[ξ2Nal][Phe(4-Cl)][3Pal][dS][dY][d(hArg(Et2))]L[hArg(Et2)][ξP][dA]-NH2),inactive
4,C[C@@H]1CCC[C@H](C)N1NC(=O)c1ccc(Cl)c(S(N)(=O)=O)c1,inactive
5,CC1(C)[C@H](C=C(Cl)Cl)[C@@H]1C(=O)OCc1c(F)c(F)cc(F)c1F,inactive
6,O1[As]2O[As]1O2,inactive
7,CCCc1ccc(C(=O)O)cc1,inactive
8,C[C@]12C[C@@H]3S[C@H]3C[C@@H]1CC[C@H]1[C@H]3CC[C@@H](O)[C@@]3(C)CC[C@@H]12,inactive
9,CC(C)(C)NC(=O)[C@@H]1C[C@@H]2CCCC[C@H]2CN1C[C@@H](O)[C@H](Cc1ccccc1)NC(=O)[C@H](CC(N)=O)NC(=O)c1ccc2ccccc2n1,inactive
10,CO[C@@H]1[C@H](C)OC(O[C@H]2CC(Oc3cc4cc5c(c(O)c4c(O)c3C)C(=O)[C@@H](OC3C[C@@H](OC4C[C@H](OC6C[C@](C)(O)[C@@H](OC(C)=O)[C@H](C)O6)[C@@H](O)[C@H](C)O4)[C@H](O)[C@@H](C)O3)[C@H]([C@@H](OC)C(=O)[C@@H](O)[C@H](C)O)C5)O[C@@H](C)[C@H]2OC(C)=O)C[C@@H]1O (some centres undefined),inactive
11,CC[C@H]1OC(=O)C[C@@H](O)[C@H](C)[C@@H](OC2OC(C)C(O)C(N(C)C)C2O)[C@@H](CCN2CCCCC2)C[C@@H](C)C(=O)/C=C/C(C)=C/[C@@H]1CN1CCCCC1 (some centres undefined),inactive
12,CCOC(=O)[C@H](C)C[C@@H](Cc1ccc(-c2ccccc2)cc1)NC(=O)CCC(=O)O,inactive
13,O=S(O)CNc1ccc(S(=O)(=O)c2ccc(NCS(=O)O)cc2)cc1,inactive
14,CCCCC(CC)CCC(CC(C)C)OS(=O)(=O)O (centres undefined),inactive
15,CCOC(=O)[C@H](CS)NCCN[C@@H](CS)C(=O)OCC,inactive
16,O=c1[nH]cnc2c([C@@H]3N[C@H](CO)[C@@H](O)[C@H]3O)c[nH]c12,inactive
17,CO[C@H]1O[C@@H]2O[C@@]3(C)CC[C@H]4[C@H](C)CC[C@@H]([C@@H]1C)[C@@]24OO3,inactive
18,COC(=O)N[C@H](C(=O)N1CCC[C@H]1c1ncc(-c2ccc3c(c2)O[C@@H](c2ccccc2)n2c-3cc3cc(-c4cnc([C@@H]5CCCN5C(=O)[C@@H](NC(=O)OC)C(C)C)[nH]4)ccc32)[nH]1)C(C)C,inactive
19,C=C1/C(=C/C=C2\CCC[C@]3(C)[C@@H]([C@H](C)CCCC(C)(C)O)CC[C@@H]23)C[C@@H](O)[C@@H](OCCCO)[C@@H]1O,inactive
